The source made the active and inactive calls. Unless noted, how the calls were made is not given here.
What was measured:
[1] = compounds binding Alexa647 anti-His antibody – biochemical, small-molecule microarray, 635 nm fluorescence, artefact control for SMM control protein annotation, primary screen (AID 1128); conditions: higher = more signal;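 further: score merges feature fluorescence with signal-to-noise for each printed compound spot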
[2] = tested on: Human papillomavirus type 1a E7 protein (residues 1-88); test: HPV1a E7 small-molecule binders, primary screen, biochemical, small-molecule microarray, residues 1-88, 635 nm (AID 1129); conditions: small-molecule microarray binding, fluorescence 635 nm; higher = more signal
[3] = biological target: Focal adhesion kinase 1 (Homo sapiens) (UniProt Q05397); test: PTK2 protein binding on printed compound slides – biochemical, small-molecule microarray, 635/667 nm fluorescence, BSA, DTT, primary screen (AID 1130); conditions: 635 nm fluorescence, higher = more signal;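 further: composite of spot emission at 667 nm and signal to noise over triplicate slides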
Chain of Focal adhesion kinase 1 (Homo sapiens) (Q05397 whole entry, looked up): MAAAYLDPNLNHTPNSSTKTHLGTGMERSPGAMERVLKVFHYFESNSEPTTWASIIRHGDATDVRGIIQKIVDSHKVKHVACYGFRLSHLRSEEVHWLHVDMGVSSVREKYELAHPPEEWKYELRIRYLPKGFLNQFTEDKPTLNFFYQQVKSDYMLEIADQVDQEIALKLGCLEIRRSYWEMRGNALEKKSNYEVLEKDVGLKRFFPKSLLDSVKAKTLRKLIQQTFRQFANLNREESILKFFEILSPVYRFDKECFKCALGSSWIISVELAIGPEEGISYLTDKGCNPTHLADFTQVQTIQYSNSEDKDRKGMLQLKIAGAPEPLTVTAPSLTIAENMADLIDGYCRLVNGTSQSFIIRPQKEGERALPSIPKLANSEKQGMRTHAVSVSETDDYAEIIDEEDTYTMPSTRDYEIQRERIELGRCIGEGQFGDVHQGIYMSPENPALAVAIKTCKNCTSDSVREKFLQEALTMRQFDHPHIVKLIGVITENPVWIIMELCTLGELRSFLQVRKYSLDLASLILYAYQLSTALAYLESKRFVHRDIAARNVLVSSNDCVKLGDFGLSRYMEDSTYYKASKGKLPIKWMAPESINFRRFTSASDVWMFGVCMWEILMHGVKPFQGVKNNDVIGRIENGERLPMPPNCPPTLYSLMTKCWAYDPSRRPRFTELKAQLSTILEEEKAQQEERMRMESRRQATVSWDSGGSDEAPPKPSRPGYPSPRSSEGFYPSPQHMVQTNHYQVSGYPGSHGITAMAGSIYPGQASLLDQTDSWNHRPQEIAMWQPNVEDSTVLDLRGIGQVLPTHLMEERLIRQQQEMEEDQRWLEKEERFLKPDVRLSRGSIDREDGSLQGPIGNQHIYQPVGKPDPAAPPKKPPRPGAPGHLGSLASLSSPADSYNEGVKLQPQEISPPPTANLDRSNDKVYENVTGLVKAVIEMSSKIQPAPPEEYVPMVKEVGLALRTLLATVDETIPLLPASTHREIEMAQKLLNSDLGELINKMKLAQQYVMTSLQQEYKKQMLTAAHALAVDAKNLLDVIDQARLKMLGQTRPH

[4] = tested on: Fibrinogen (Alexa647-labelled); test: Alexa647-fibrinogen binding to printed small molecules – biochemical, small-molecule microarray, 635/667 nm fluorescence, artefact control for SMM control-protein annotation, profiling panel (AID 1131); conditions: fibrinogen-A647 binding fluorescence, higher = more signal;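 further: z-score merges 667 nm fluorescence with per-spot signal-to-noise over triplicate slides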
[5] = biological target: Follistatin (Homo sapiens) (UniProt P19883); test: FST protein binding to printed compounds – biochemical, small-molecule microarray, 635/667 nm fluorescence, primary screen (AID 1132); conditions: 635 nm fluorescence, higher = more signal
Chain of Follistatin (Homo sapiens) (P19883 whole entry, looked up): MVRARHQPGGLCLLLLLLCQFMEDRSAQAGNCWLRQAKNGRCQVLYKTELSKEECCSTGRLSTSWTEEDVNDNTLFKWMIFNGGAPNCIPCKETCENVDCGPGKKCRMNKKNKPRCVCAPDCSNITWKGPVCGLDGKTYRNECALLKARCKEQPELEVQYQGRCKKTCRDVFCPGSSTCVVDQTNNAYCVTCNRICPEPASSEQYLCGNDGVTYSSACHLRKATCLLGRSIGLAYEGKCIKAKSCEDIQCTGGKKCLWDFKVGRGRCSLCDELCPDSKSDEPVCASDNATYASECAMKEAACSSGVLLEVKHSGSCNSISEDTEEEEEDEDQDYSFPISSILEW

[6] = biological target: Fibroblast growth factor 2 (Homo sapiens) (UniProt P09038); test: basic fibroblast growth factor binding to printed compounds – biochemical, small-molecule microarray, 635/667 nm fluorescence, primary screen (AID 1133); conditions: FGF2, fluorescence 635/667, higher = more signal
Chain of Fibroblast growth factor 2 (Homo sapiens) (P09038 whole entry, looked up): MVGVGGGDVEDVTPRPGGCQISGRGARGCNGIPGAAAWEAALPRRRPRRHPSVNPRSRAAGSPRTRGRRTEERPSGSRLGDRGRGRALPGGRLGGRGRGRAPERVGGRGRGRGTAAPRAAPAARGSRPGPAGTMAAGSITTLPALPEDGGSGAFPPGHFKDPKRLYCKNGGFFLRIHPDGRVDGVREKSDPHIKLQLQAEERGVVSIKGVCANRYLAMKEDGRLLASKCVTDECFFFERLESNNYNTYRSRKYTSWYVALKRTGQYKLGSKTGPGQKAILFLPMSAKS

[7] = JC-1 mitochondrial potential readout, lung cancer cells – cell-based, A549, JC-1 fluorescence, basal, 24 h, 100 nL, profiling panel (AID 1138); conditions: higher = more signal;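 further: A549 lung adenocarcinoma cells under basal conditions with no added stimulus; test concentration not given here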
Lefty1 = Lefty1 protein binding to printed compounds – biochemical, small-molecule microarray, 635/667 nm fluorescence, primary screen (AID 1139); conditions: fluorescence 635/667, higher = more signal
[8] = tested on: wheat germ agglutinin (Triticum aestivum), Alexa647-labelled; test: Alexa647-WGA lectin binding to printed small molecules – biochemical, small-molecule microarray, 635/667 nm fluorescence, artefact control for SMM control-protein annotation, profiling panel (AID 1140); conditions: WGA-A647 binding, 635 nm fluorescence, higher = more signal;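 further: score merges 667 nm feature emission with signal to noise over triplicate slides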
[9] = biological target: Luciferin 4-monooxygenase (Photinus pyralis) (UniProt P08659); test: inhibition of purified Photinus pyralis luciferase – biochemical, luminescence, purified enzyme, 2006 set, primary screen (AID 1141); conditions: purified firefly luciferase, SteadyGlo luminescence, 30 min; higher = more signal, called active from +8 up or from −8 down;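 further: cell-free assay with purified firefly luciferase at 100 ng per well in PBS; test concentration not given here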
Chain of Luciferin 4-monooxygenase (Photinus pyralis) (P08659 whole entry, looked up): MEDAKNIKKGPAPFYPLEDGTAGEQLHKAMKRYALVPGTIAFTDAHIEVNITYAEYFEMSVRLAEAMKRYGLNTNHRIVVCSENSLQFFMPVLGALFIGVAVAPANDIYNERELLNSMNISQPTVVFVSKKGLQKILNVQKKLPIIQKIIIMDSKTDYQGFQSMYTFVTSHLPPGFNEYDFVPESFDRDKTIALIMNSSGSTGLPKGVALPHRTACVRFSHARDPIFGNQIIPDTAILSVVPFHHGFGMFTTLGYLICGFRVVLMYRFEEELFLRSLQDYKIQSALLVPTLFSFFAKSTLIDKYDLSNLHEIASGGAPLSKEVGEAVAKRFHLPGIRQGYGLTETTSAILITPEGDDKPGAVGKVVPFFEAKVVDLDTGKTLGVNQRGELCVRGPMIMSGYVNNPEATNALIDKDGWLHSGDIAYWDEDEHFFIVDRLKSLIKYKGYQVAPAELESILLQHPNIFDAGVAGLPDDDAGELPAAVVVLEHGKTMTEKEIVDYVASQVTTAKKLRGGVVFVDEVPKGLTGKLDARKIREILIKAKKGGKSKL

[10] = tested on: Wnt5a (protein binding on small-molecule microarray); test: small molecules binding Wnt5a protein – biophysical, small-molecule microarray, 635/667 nm fluorescence, primary screen (AID 1142); conditions: 635 nm fluorescence, higher = more signal;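 further: fluorescence read at 667 nm with signal to noise per printed feature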
[11] = ATP-based viability of Huh7 replicon cells – cell-based, CellTiter-Glo luminescence, basal, 48 h, cytotoxicity control for HCV replication inhibitor project, primary screen (AID 1143); conditions: higher = more signal, called active from +8 up or from −8 down;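 further: Huh7 hepatoma cells carrying a hepatitis C replication reporter with no stimulus; test concentration not given here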
[12] = Pseudomonas biofilm growth suppression – PAO1 strain, BacTiter-Glo luminescence, LB-PBS, primary screen (AID 1144); conditions: P. aeruginosa PAO1 biofilm, 12 h, higher = more signal
[13] = basal CRE-LacZ reporter activity in PC12 – cell-based, unstimulated, primary screen (AID 1145); conditions: no forskolin, luminescence, 4.5 h, higher = more signal, called active from +8 up or from −8 down
[14] = forskolin-driven CRE-LacZ activity in PC12 – cell-based, CRE-LacZ reporter, forskolin-stimulated, primary screen (AID 1146); conditions: luminescence, 4.5 h, higher = more signal, called active from +8 up or from −8 down;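 further: PC12 cells with 6xCRE LacZ reporter stimulated by forskolin 10 µM; beta-galactosidase reporter signal reflecting CREB driven transcription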
[15] = biological target: Streptavidin (Streptomyces avidinii) (UniProt P22629); test: compounds binding control protein streptavidin – biophysical, small-molecule microarray, 635/667 nm fluorescence, artefact control for SMM compound annotation, primary screen (AID 1147); conditions: higher = more signal;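 further: signal reflects streptavidin binding to arrayed compounds as a control protein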
Chain of Streptavidin (Streptomyces avidinii) (P22629 whole entry, looked up): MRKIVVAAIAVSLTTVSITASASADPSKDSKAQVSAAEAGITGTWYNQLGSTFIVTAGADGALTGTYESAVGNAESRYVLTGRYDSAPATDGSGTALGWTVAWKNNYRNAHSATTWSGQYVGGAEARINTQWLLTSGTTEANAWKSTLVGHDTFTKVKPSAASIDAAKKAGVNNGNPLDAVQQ

[16] = probe aInhba binding on compound microarray – biochemical, small-molecule microarray, 635/667 nm fluorescence, primary screen (AID 1148); conditions: higher = more signal;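 further: score merges 667nm spot fluorescence with signal-to-noise for antibody binding to printed compounds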
Torsin-1A (Homo sapiens) [17] = biological target: Torsin-1A (Homo sapiens) (UniProt O14656); test: TOR1A wild-type binding on microarray – cell lysate, small-molecule microarray, lysate, 635/667 nm, primary screen (AID 1149); conditions: COS7 hTOR1A-WT lysate, 635 nm fluorescence, higher = more signal
Chain of Torsin-1A (Homo sapiens) (O14656 whole entry, looked up): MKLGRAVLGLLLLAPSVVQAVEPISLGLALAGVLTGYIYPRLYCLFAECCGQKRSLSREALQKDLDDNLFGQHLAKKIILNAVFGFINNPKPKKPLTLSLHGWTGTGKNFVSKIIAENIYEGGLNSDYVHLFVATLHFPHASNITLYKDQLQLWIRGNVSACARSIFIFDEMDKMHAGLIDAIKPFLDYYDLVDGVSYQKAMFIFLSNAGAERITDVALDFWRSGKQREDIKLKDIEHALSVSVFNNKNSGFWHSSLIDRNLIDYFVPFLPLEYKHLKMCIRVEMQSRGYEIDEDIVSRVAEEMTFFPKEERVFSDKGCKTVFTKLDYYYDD

Torsin-1A (Homo sapiens) [18] = biological target: Torsin-1A (Homo sapiens) (UniProt O14656); test: torsin A mutant lysate binding on microarrays – cell lysate, small-molecule microarray, COS7 lysate, 635/667 nm fluorescence, primary screen (AID 1150); conditions: COS7 hTOR1A mutant lysate, 635 nm fluorescence, higher = more signal;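 further: score pools 667 nm emission and signal to noise measuring lysate protein binding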
[19] = tested on: Sonic hedgehog protein (Shh); test: Sonic hedgehog microarray binding compounds – biochemical, small-molecule microarray, 635/667 nm fluorescence, primary screen (AID 1151); conditions: 635 nm fluorescence, higher = more signal;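 further: Shh protein binding to compounds spotted on small-molecule microarray slides; score combines spot fluorescence intensity with signal-to-noise across triplicate slides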

Row | Compound | composite z-score [1] | composite z-score [2] | composite z-score [3] | composite z-score [4] | composite z-score [5] | composite z-score [6] | z-score [7] | composite z-score (Lefty1) | composite z-score [8] | z-score [9] | composite z-score [10] | z-score [11] | z-score [12] | z-score [13] | z-score [14] | composite z-score [15] | composite z-score [16] | composite z-score (Torsin-1A (Homo sapiens) [17]) | composite z-score (Torsin-1A (Homo sapiens) [18]) | composite z-score [19]
1 | Cc1ccc(S[C@]2(C(=O)NCCCN(C)C)CC(=O)N(C(C)C)[C@@H]2c2ccc(CO)cc2I)cc1 | -0.537 | -0.393 | 0.225 | -0.952 | 0.296 | -1.01 | 1.97 | 0.0228 | -0.19 | 0.216 (inactive) | -0.331 | -2.21 (inactive) | -0.985 (inactive) | -0.114 (inactive) | 0.561 (inactive) | -0.199 | -0.0986 | -1.59 | -0.729 | 0.0632
2 | CCOC(=O)C1=CC[C@@H](c2cccc(Cl)c2)N(S(=O)(=O)c2ccc(C)cc2)[C@H]1c1ccc(C#N)cc1 | 0.931 | 1.26 | 0.444 | 0.716 | 0.938 | 0.56 | 1.22 | 1.09 | 0.985 | 1.35 (inactive) | 0.473 | -1.1 (inactive) | 0.494 (inactive) | -0.228 (inactive) | 0.119 (inactive) | 1.15 | 0.0627 | 0.384 | 0.788 | 0.741
3 | CCOC(=O)N1C(c2ccc(OCCCO)cc2)=NC(C(=O)OC)N1C(=O)OCC (stereo not given) | 0.369 | 1.2 | 0.454 | 0.864 | 1.31 | 0.955 | -0.541 | 1.07 | 0.669 | -1.45 (inactive) | 0.506 | -2.41 (inactive) | -1.33 (inactive) | 0.139 (inactive) | 0.666 (inactive) | 0.829 | 0.0614 | 0.497 | 0.36 | 1.13
4 | O=C1O[C@@H](c2ccccc2)[C@@H](c2ccccc2)N2[C@@H](c3ccc(O)cc3)[C@]3(C(=O)Nc4ccc(C#CCCO)cc43)[C@@H](C(=O)O)[C@H]12 | 2.29 | 0.18 | 0.894 | 0.925 | 1.2 | -0.196 | 0.889 | -0.22 | 1.34 | -1.18 (inactive) | 0.13 | 0.457 (inactive) | -0.682 (inactive) | 0.0921 (inactive) | -0.31 (inactive) | 1.47 | 1.47 | 0.0458 | -0.0978 | -0.3
5 | O=C1C2C=CC(C(O)C3CC=CCC3)N(n3cnnc3)C2C(=O)N1Cc1ccccc1 (stereo not given) | 0.794 | -0.288 | 0.559 | 0.909 | -0.439 | -1.14 | -0.704 | -1.07 | 0.451 | 0.934 (inactive) | -0.149 | 0.227 (inactive) | 0.356 (inactive) | 0.332 (inactive) | 0.705 (inactive) | 0.0704 | -0.128 | 0.187 | -0.0519 | -0.183
6 | C=CCC(OC(C)=O)[C@@H]1[C@@H](N(Cc2ccc(-c3ccccc3)cc2)C(=O)c2ccc(C)cc2)c2cc(OCCCO)ccc2N1C(=O)c1ccc2ccccc2n1 (stereo not given in full) | -0.512 | -0.0119 | -0.0203 | -0.459 | 0.0869 | -0.006 | 3.18 | -0.135 | -0.0101 | -1.9 (inactive) | -0.162 | -1.16 (inactive) | -1.41 (inactive) | 5.54 (inactive) | -0.523 (inactive) | 0.105 | 0.173 | -0.211 | 0.115 | 0.794
7 | COCCn1c(C(=O)N2CCCC2)cc2c1C[C@H]1CN(C(=O)c3ccccc3)[C@@](Cc3ccc(OC)cc3)(C(=O)OC)[C@@H]21 | 2.34 | 1.02 | 1.89 | 0.632 | 0.417 | -0.552 | 0.766 | -0.0277 | 1.06 | 0.438 (inactive) | 0.644 | -1.54 (inactive) | -0.2 (inactive) | -0.751 (inactive) | 0.699 (inactive) | 2.01 | 0.739 | -0.141 | 1.29 | -0.89
8 | [N-]=[N+]=Nc1ccccc1C[C@]1(C(=O)N2CCCCC2)N=C(c2ccc(OCCCO)cc2)O[C@H]1c1ccccc1N=[N+]=[N-] | 1.6 | 1.24 | 0.544 | 0.945 | 1.18 | 0.806 | 0.591 | -0.105 | 0.811 | -3.15 (inactive) | 0.316 | -3.99 (inactive) | -0.546 (inactive) | 0.722 (inactive) | -1.69 (inactive) | 1.04 | 0.622 | 0.656 | 0.951 | 0.364
9 | CC(C)CNC(=O)[C@@]1(C)c2ccccc2C(=O)N(C(C)C)[C@H]1c1ccc(CO)cc1 | -0.105 | -1.79 | 0.175 | -1.07 | -0.0856 | -0.379 | -0.265 | -0.353 | -0.148 | 0.691 (inactive) | -0.16 | 1.09 (inactive) | 0.15 (inactive) | -0.179 (inactive) | -0.568 (inactive) | -1.36 | -0.187 | -0.633 | -1.63 | -0.542

From PubChem BioAssay
